PubChem BioAssay (EPA / NIEHS)
A structure can be active in one record and inactive in another. Active and inactive are the calls of the source. The calls were made as follows: active = hit-call score of the fitted dose curve at least 0.9, where 1 is the maximum; inactive = score below 0.9.

How the values were obtained:
[1] = read-out: Vascular endothelial growth factor receptor 2 (Homo sapiens) (UniProt P35968); test: BSK_4H_VEGFRII: BioMAP Diversity Plus: 4H Assay for Vascular endothelial growth factor receptor 2 (VEGFR2) Biomarker Activity (AID 2283031); details: primary human endothelial cells (HUVEC); actives raise or lower the signal;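 as to AC50: cell-surface VEGFR2 protein level quantified by ELISA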
Outline: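 Primary human umbilical vein endothelial cells in the BioMAP 4H system were dosed with test chemical, and 24 h later VEGFRII was measured by ELISA. Activity was fitted bidirectionally against DMSO as negative control and baseline.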

[2] = read-out: Human Leukocyte Antigen - DR isotype (HLADR), HLA-DRA (gene 3122); test: BSK_BE3C_HLADR: BioMAP Diversity Plus: BE3C Assay for Human Leukocyte Antigen - DR isotype (HLADR) Biomarker Activity (AID 2283032); details: primary human bronchial epithelial cells; actives raise or lower the signal
Outline: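 Cell-surface HLA-DR ELISA readout at 24 h after dosing in the BE3C primary human lung bronchial epithelial system; gain or loss of signal against DMSO, with parallel sulforhodamine B staining of total protein for overt cytotoxicity.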

[3] = read-out: Vascular cell adhesion molecule 1 (VCAM1), VCAM1 (gene 7412); test: BSK_4H_VCAM1: BioMAP Diversity Plus: 4H Assay for Vascular cell adhesion molecule 1 (VCAM1) Biomarker Activity (AID 2283033); details: primary human endothelial cells (HUVEC); actives raise or lower the signal
Outline: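 VCAM-1 ELISA read 24 h after chemical dosing of HUVEC in the BioMAP 4H system, with gain or loss of signal fitted relative to DMSO. Parallel SRB staining (560 nm) checked overt cytotoxicity.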

[4] = read-out: Interferon-gamma inducible Protein 10 (IP10), CXCL10 (gene 3627); test: BSK_BE3C_IP10: BioMAP Diversity Plus: BE3C Assay for Interferon-gamma inducible Protein 10 (IP10) Biomarker Activity (AID 2283034); details: primary human bronchial epithelial cells; actives raise or lower the signal
Outline: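 IP-10 quantified by ELISA in human primary bronchial epithelial cell cultures at 24 hours post-dosing. Gain or loss of signal fitted relative to DMSO; parallel SRB staining assessed overt cytotoxicity.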

[5] = read-out: Monokine induced gamma interferon (MIG), CXCL9 (gene 4283); test: BSK_BE3C_MIG: BioMAP Diversity Plus: BE3C Assay for Monokine induced gamma interferon (MIG) Biomarker Activity (AID 2283035); details: primary human bronchial epithelial cells; actives raise or lower the signal
Outline: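 Dose cells (human primary bronchial epithelial), incubate 24 h, quantify MIG by ELISA, then fit concentration–response in both directions relative to DMSO control.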

[6] = read-out: Plasminogen activator inhibitor-1 (PAI1), SERPINE1 (gene 5054); test: BSK_BE3C_PAI1: BioMAP Diversity Plus: BE3C Assay for Plasminogen activator inhibitor-1 (PAI1) Biomarker Activity (AID 2283037); details: primary human bronchial epithelial cells; actives raise or lower the signal
Outline: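 PAI-1 was measured by ELISA in human primary bronchial epithelial cultures 24 h after chemical dosing, with cytotoxicity checked by SRB total-protein staining in parallel cultures. Activity was fitted in both directions relative to DMSO.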

[7] = read-out: urokinase plasminogen activator (uPA), PLAU (gene 5328); test: BSK_BE3C_uPA: BioMAP Diversity Plus: BE3C Assay for urokinase plasminogen activator (uPA) Biomarker Activity (AID 2283038); details: primary human bronchial epithelial cells; actives raise or lower the signal
Outline: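 Human primary bronchial epithelial cells were exposed to chemical for 24 h, then uPA levels were measured by ELISA. Responses were fitted bidirectionally against DMSO as negative control and baseline. Parallel SRB staining of total protein gauged overt cytotoxicity.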

[8] = read-out: Urokinase-type plasminogen activator receptor (uPAR), PLAUR (gene 5329); test: BSK_BE3C_uPAR: BioMAP Diversity Plus: BE3C Assay for Urokinase-type plasminogen activator receptor (uPAR) Biomarker Activity (AID 2283039); details: primary human bronchial epithelial cells; actives raise or lower the signal
Outline: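 uPAR levels were measured by ELISA after 24 h compound treatment of primary human bronchial epithelial cells, fitted in both directions relative to DMSO. Parallel SRB staining served as the cytotoxicity read-out.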

[9] = read-out: Interleukin-6 (IL6), IL6 (gene 3569); test: BSK_CASM3C_IL6: BioMAP Diversity Plus: CASM3C Assay for Interleukin-6 (IL6) Biomarker Activity for (AID 2283040); details: primary human coronary artery smooth muscle cells; actives raise or lower the signal
[10] = read-out: Tissue plasminogen activator (tPA), PLAT (gene 5327); test: BSK_BE3C_tPA: BioMAP Diversity Plus: BE3C Assay for Tissue plasminogen activator (tPA) Biomarker Activity (AID 2283041); details: primary human bronchial epithelial cells; actives raise or lower the signal
Outline: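 tPA measured by ELISA 24 h after dosing human primary bronchial epithelial cells (BE3C system). Changes in either direction were fitted against DMSO. Parallel cultures were stained with SRB to flag overt cytotoxicity.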

[11] = read-out: Interleukin-8 (IL8), CXCL8 (gene 3576); test: BSK_CASM3C_IL8: BioMAP Diversity Plus: CASM3C Assay for Interleukin-8 (IL8) Biomarker Activity (AID 2283042); details: primary human coronary artery smooth muscle cells; actives raise or lower the signal;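 also: IL-8 protein level quantified by ELISA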
[12] = read-out: Human Leukocyte Antigen - DR isotype (HLADR), HLA-DRA (gene 3122); test: BSK_CASM3C_HLADR: BioMAP Diversity Plus: CASM3C Assay for Human Leukocyte Antigen - DR isotype (HLADR) Biomarker Activity (AID 2283043); details: primary human coronary artery smooth muscle cells; actives raise or lower the signal;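 also: cell-surface HLA-DR protein level quantified by ELISA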
[13] = read-out: Macrophage colony-stimulating factor (MCSF), CSF1 (gene 1435); test: BSK_CASM3C_MCSF: BioMAP Diversity Plus: CASM3C Assay for Macrophage colony-stimulating factor (MCSF) Biomarker Activity (AID 2283044); details: primary human coronary artery smooth muscle cells; actives raise or lower the signal;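 also: M-CSF protein amount quantified by ELISA after 24 h exposure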
[14] = read-out: Low-density lipoprotein receptor (LDLR), LDLR (gene 3949); test: BSK_CASM3C_LDLR: BioMAP Diversity Plus: CASM3C Assay for Low-density lipoprotein receptor (LDLR) Biomarker Activity (AID 2283045); details: primary human coronary artery smooth muscle cells; actives raise or lower the signal;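 also: LDLR protein level on the cell surface quantified by ELISA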
[15] = read-out: Monocyte Chemoattractant Protein-1 (MCP1), CCL2 (gene 6347); test: BSK_CASM3C_MCP1: BioMAP Diversity Plus: CASM3C Assay for Monocyte Chemoattractant Protein-1 (MCP1) Biomarker Activity (AID 2283046); details: primary human coronary artery smooth muscle cells; actives raise or lower the signal;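 also: MCP-1 level quantified by ELISA 24 h after dosing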
[16] = BSK_CASM3C_Proliferation: Cell Proliferation Assessment in the BioMAP Diversity Plus: CASM3C Assay (AID 2283047); details: primary human coronary artery smooth muscle cells;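 also: sulforhodamine B total protein stain as relative cell number at 560 nm; sub-confluent cells exposed 48 h before staining; fitted both ways against DMSO so gain or loss of cell number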
[17] = read-out: Monokine induced gamma interferon (MIG), CXCL9 (gene 4283); test: BSK_CASM3C_MIG: BioMAP Diversity Plus: CASM3C Assay for Monokine induced gamma interferon (MIG) Biomarker Activity (AID 2283048); details: primary human coronary artery smooth muscle cells; actives raise or lower the signal
[18] = read-out: serum amyloid A (SAA), SAA1 (gene 6288); test: BSK_CASM3C_SAA: BioMAP Diversity Plus: CASM3C Assay for serum amyloid A (SAA) Biomarker Activity (AID 2283049); details: primary human coronary artery smooth muscle cells; actives raise or lower the signal;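 also: SAA protein level quantified by ELISA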
[19] = read-out: Urokinase-type plasminogen activator receptor (uPAR), PLAUR (gene 5329); test: BSK_4H_uPAR: BioMAP Diversity Plus: 4H Assay for Urokinase-type plasminogen activator receptor (uPAR) Biomarker Activity (AID 2283030); details: primary human endothelial cells (HUVEC); actives raise or lower the signal
Outline: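 Primary human umbilical vein endothelial cells were exposed to chemical for 24 h before cell-surface uPAR was quantified by ELISA. Activity was fitted bidirectionally against the DMSO negative control baseline.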

[20] = read-out: Transforming growth factor beta 1 (TGFb1), TGFB1 (gene 7040); test: BSK_BE3C_TGFb1: BioMAP Diversity Plus: BE3C Assay for Transforming growth factor beta 1 (TGFb1) Biomarker Activity (AID 2283036); details: primary human bronchial epithelial cells; actives raise or lower the signal
Outline: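 ELISA readout of TGF-b1 from human lung bronchial epithelial primary cells, taken 24 h post-treatment. Gain or loss of signal fitted relative to DMSO baseline, with parallel SRB staining for overt cytotoxicity.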

Measured: AC50

O=C(O)C(F)(F)OC(F)(F)C(F)(F)OC(F)(F)C(F)(F)OC(F)(F)F
active: [2] 9.98 µM | [4] 7.49 µM
inactive: [1] | [2] | [3] | [4] | [5] | [6] | [7] | [8] | [9] | [10] | [11] | [12] | [13] | [14] | [15] | [16] | [17] | [18]

OCCCCC(F)(F)C(F)(F)C(F)(F)C(F)(F)F
inactive: [19] | [1] | [2] | [3] | [4] | [5] | [6] | [7] | [8] | [9] | [10] | [11] | [12] | [13] | [14] | [15] | [16] | [17] | [18]

FC(F)(F)C(F)(F)C(F)(F)C(F)(F)C(F)(F)C(F)(F)CC[Si](Cl)(Cl)Cl
inactive: [19] | [1] | [2] | [3] | [4] | [5] | [6] | [7] | [8] | [9] | [10] | [11] | [12] | [13] | [14] | [15] | [16] | [17] | [18]

CO[Si](C)(CCC(F)(F)C(F)(F)C(F)(F)C(F)(F)C(F)(F)C(F)(F)F)OC
inactive: [19] | [1] | [2] | [3] | [4] | [5] | [6] | [7] | [8] | [9] | [10] | [11] | [12] | [13] | [14] | [15] | [16] | [17] | [18]

O=C(O)C(F)(F)C(F)(F)C(F)(F)OC(F)(F)F
inactive: [19] | [1] | [2] | [3] | [4] | [5] | [6] | [7] | [8] | [9] | [10] | [11] | [12] | [13] | [14] | [15] | [16] | [17] | [18]

CCN(CC)c1ccc(C=O)c(O)c1
inactive: [19] | [1] | [2] | [3] | [4] | [5] | [20] | [6] | [7] | [8] | [9] | [10] | [11] | [12] | [13] | [14] | [15] | [16] | [17] | [18]

O=C1c2c(O)ccc(Nc3ccc(CCO)cc3)c2C(=O)c2c([N+](=O)[O-])ccc(O)c21
inactive: [20] | [6] | [7] | [8] | [9] | [10] | [12] | [13] | [14] | [15] | [17] | [18]
active: [19] 31.1 µM | [1] 34.8 µM | [2] 3.43 µM | [3] 26.6 µM | [4] 20 µM | [5] 20 µM | [11] 2.52 µM | [16] 14.5 µM

Cc1cc(C)c(O)c(C(C)(C)C)c1
inactive: [1] | [11]
active: [19] 37.7 µM | [2] 29.5 µM | [3] 30.4 µM | [4] 31 µM | [5] 36 µM | [20] 29.8 µM | [6] 27.9 µM | [7] 28.7 µM | [8] 28.2 µM | [9] 29.6 µM | [10] 29.6 µM | [12] 25.5 µM | [13] 22.7 µM | [14] 20 µM | [15] 24.9 µM | [16] 25.3 µM | [17] 29.3 µM | [18] 20 µM

CC(C)(C)c1cc(CCC(=O)NCCCCCCNC(=O)CCc2cc(C(C)(C)C)c(O)c(C(C)(C)C)c2)cc(C(C)(C)C)c1O
active: [4] 0.121 µM | [15] 0.824 µM
inactive: [19] | [1] | [2] | [3] | [5] | [20] | [6] | [7] | [8] | [9] | [10] | [11] | [12] | [13] | [14] | [16] | [17] | [18]

NCC(F)(F)C(F)(F)C(F)(F)C(F)(F)C(F)(F)C(F)(F)F
inactive: [19] | [1] | [2] | [3] | [4] | [5] | [6] | [7] | [8] | [9] | [10] | [11] | [12] | [13] | [14] | [15] | [16] | [17] | [18]

CC(C)CCCC(C)CCO (stereo not given)
active: [2] 29.1 µM | [4] 14.4 µM | [20] 20 µM | [7] 28.6 µM | [8] 24.9 µM | [9] 32.5 µM | [10] 26 µM | [12] 32.2 µM | [13] 32.3 µM | [14] 32.1 µM | [15] 31.2 µM | [16] 30.9 µM | [17] 29.7 µM | [18] 29.6 µM
inactive: [19] | [1] | [3] | [5] | [6] | [11]
